Laboratory results from PubChem BioAssay (NCI).
About 83,000 compounds went through this panel and 20% of them were active in at least one assay; those are over-represented in the sample as a whole.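 The test compound was applied at a single concentration to cells in 96-well plates for 48 hours, and percent growth was recorded.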 Values without a mark were called inactive. The source made the active and inactive calls. How the source made its calls: active means growth percent below 10; inactive means the rest.

These compounds were tested on NCI/ADR-RES ovarian (assay: NCI-60 one-dose screen, 48 h (100 = growth as untreated, 0 = no growth, -100 = all killed)). Settings: 10 µM unless noted.

| Compound | growth |
| --- | --- |
| CC(=O)c1ccc2c(c1)c1ccccc1n2C | 91.2% |
| CCC(C)CC(N)O (stereo unspecified) | 109% |
| COc1cc2ncnc(-n3ncc4cc(NC(=O)Nc5ccccc5)ccc43)c2cc1OC | 39.2% |
| O=C(O)CS(=O)c1ccc(Cl)cc1 (stereo unspecified) | 109% |
| O=C1C(=O)c2ccccc2C(O)=C1CCCc1ccc(Oc2ccccc2)cc1 | 91.6% |
| O=C1C(Br)=CC2C1C1C3CCC3C2(Br)C12OCCO2 (stereo unspecified) | 51.3% |
| CC1(C)NC(=S)NC1=O | 104% |
| CCCCCCCCCCC1OC(C)CC(C)O1 (stereo unspecified) | 105% |
| O=C1C=C(OCC=C(C(F)(F)F)C(F)(F)F)c2ccccc2C1=O | 28.6% |
| CCOC1=C(Cl)C(=O)C(OCC)=C(Cl)C1=O | 100% |
| O=C(NCCO)C(F)(F)F | 106% |
| Oc1ccc(Br)cc1/C=N/NC(=S)NC12CC3CC(CC(C3)C1)C2 | -3.63% (active) |
| COc1cc(N2C(=O)C=CC2=O)ccc1N1C(=O)C=CC1=O | 106% |
| c1cc[c]([Bi]([c]2ccccc2)[c]2ccccc2)cc1 | 98% |
| O=C(CN1C(=O)NC(c2ccccc2)(c2ccccc2)C1=O)c1ccc(N2CCCC2)cc1 | 67.2% |
| CC(O)CN(CCO)CCN(CCO)CC(C)O (stereo unspecified) | 112% |
| CNc1ccc(Nc2ccc(S(=O)(=O)O)cc2)c2c1C(=O)c1ccccc1C2=O | 108% |
| Cc1ccc(S(=O)(=O)NC(CCC(=O)Nc2ccccc2)C(=O)Nc2ccccc2)cc1 (stereo unspecified) | -24.7% (active) |
| COC1(OC)N=C(N)C2(C#N)C3(C(=O)Nc4ccccc43)C12C#N (stereo unspecified) | 100% |
| Cn1c2ccccc2c2ccccc21 | 101% |
| Oc1ccc([S+](c2ccc(O)cc2)c2ccc(O)cc2)cc1 | 112% |
| Nc1cc(N)c2nc(-c3ccccc3)c(NCCc3ccc(Cl)c(Cl)c3)nc2c1 | -54.3% (active) |
| COC(=O)Nc1nc2ccc(C(=O)c3ccccc3N(C)C3COC3)cc2[nH]1 | 53.3% |
| CCOP1(=O)CC(C)=C(Cl)C(P(=O)(O)O)C1 (stereo unspecified) | 96.1% |
| CCCCCCCCC1OC1CCCCCCCC(=O)O (stereo unspecified) | 104% |
| CC(O)CN(CC(C)O)N(CC(C)O)CC(C)O (stereo unspecified) | 106% |
